# Most compounds without a hit are left out; they make up all but 3.6% or so of the library.
# Sfp PPTase inh: qHTS Assay for Inhibitors of Bacillus subtilis Sfp phosphopantetheinyl transferase (PPTase); Biochemical Sfp PPTase activity, qHTS; 4'-phosphopantetheinyl transferase ffp (Bacillus subtilis), Q9F4F7; Potency, µM, inactives show largest response in the series, negative = inhibition, most hits filed as inhibitors; 3.5% of 310,000 active; AID 1490, 2009;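 further: the enzyme is Sfp with the accession as filed and its product quenches rhodamine fluorescence; 0% = enzyme reaction without inhibitor and -100% = no enzyme wells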
#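 With Hepes-Na pH 7.6 buffer containing 10 mM MgCl2, Sfp (15 nM) modified BHQ-2-YbbR (12.5 uM) using rhodamine-CoA (5 uM). Two reads 30 minutes apart at 525/598 nm yielded each well's rate.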
# Epigenetic derep: Quantitative High-Throughput Screen for Regulators of Epigenetic Control; murine LDR cells, GFP reporter derepression, 30 h; Potency, µM (doses to about 53.9 µM), for the others: at the highest dose GFP activation, hits mostly activators; 0.2% of 280,000 active; AID 1865, 2009; further: % of control where 0% means no effect; nearly all actives have a fitted effect of over 60% in size
#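 Murine LDR cells carrying a silenced, genomically integrated CMV-driven GFP reporter were exposed to compound for 30 hours at 37 C. After PBS washes, GFP-positive cells (20–120 um objects) were counted by laser-scanning microplate cytometry.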
# KDM4E inh: qHTS Assay for Inhibitors of Human Jumonji Domain Containing 2E (JMJD2E) | Lysine-specific demethylase 4E (Homo sapiens), B2RXH2 | JMJD2E catalytic domain, FDH-coupled NADH fluorescence (FDH is formaldehyde dehydrogenase) | Potency, µM (highest dose often 57.1 µM), inactives show at the top dose activity change, negative = inhibition, actives largely listed as inhibitors | 1.6% of 230,000 active; active means well fitted inhibition curve with a large enough effect, not every such curve was filed as active; inconclusive means small, poorly fitted or top-dose-only effect, or another doubt; inactive means no such curve, though single readings can be large or run the other way;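 further: 0% = wells with enzyme and -100% = buffer wells without enzyme; nearly all actives have a fitted effect of over 50% in size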
# IMPase Li inh: qHTS Assay for Identifying the Cell-Membrane Permeable IMPase Inhibitors: Potentiation with Lithium | CHO-M1 cells, IP1 TR-FRET (IP-One), carbachol + lithium | 0.35% of 210,000 active | Potency, µM (titrated, usually from 59.4 µM), inactives show at the top dose activity, negative = IMPase inhibition, most hits filed as inhibitors;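 further: IP1 builds up when IMPase is blocked and the TR-FRET signal falls; plate controls were basal vehicle for no effect and high inhibitor control for full effect; nearly all actives have a fitted effect of over 50% in size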
#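 CHO cells stably expressing M1 receptor (2000/well) were cultured 16–30 h, then exposed to compounds with a small lithium addition for 30 min at 37C. IP1 was measured by TR-FRET competition; AC50 from Hill fits.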
# GCN5L2 inh: qHTS Assay for Inhibitors of GCN5L2 | Potency, µM (titrated, usually from 58.9 µM), for the others: top-dose activity change, negative = inhibition, usual class: inhibitors | GCN5L2 HAT assay, ThioGlo1 CoA-SH fluorescence | Histone acetyltransferase KAT2A (Homo sapiens), Q92830 | 0.21% of 390,000 active; further: on the % scale 0 is the no-effect control and ±100 the full control effect
# Target sequence (Q92830 whole entry, looked up): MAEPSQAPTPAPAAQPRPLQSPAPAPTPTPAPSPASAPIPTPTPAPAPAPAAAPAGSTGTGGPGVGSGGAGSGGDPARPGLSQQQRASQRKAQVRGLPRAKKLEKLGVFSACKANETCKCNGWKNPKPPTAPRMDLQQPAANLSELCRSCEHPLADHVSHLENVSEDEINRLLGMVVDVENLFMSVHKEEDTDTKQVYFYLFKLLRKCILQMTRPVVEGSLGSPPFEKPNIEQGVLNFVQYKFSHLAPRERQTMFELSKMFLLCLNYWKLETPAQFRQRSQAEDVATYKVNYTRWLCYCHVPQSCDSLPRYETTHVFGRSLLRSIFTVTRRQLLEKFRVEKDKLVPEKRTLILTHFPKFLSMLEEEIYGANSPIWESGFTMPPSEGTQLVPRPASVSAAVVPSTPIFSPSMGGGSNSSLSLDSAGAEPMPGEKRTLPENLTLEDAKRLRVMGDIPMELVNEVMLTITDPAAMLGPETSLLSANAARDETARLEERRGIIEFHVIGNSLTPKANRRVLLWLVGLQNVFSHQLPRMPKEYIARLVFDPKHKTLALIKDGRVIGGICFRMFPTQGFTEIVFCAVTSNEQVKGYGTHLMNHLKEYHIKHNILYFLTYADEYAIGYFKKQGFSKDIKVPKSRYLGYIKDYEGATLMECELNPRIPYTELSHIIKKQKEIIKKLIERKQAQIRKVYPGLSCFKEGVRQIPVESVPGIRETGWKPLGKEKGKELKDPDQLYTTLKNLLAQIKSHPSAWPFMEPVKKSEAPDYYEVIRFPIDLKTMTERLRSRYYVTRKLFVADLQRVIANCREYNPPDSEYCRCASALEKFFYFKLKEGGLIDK
#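 ThioGlo1-coupled HAT assay: 20nM GCN5L2, 70uM acetyl-CoA, 75uM H3(1-25) peptide, pH 7.5. Fluorescence read at 340/540nm at start and after 20 min at room temperature.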
# NPSR antag: qHTS Assay for Antagonists of the Neuropeptide S Receptor: cAMP Signal Transduction | Q6W5P4 | CHO-NPSR cells, cAMP TR-FRET, antagonist mode | Potency, µM (titrated, usually from 38.3 µM), for inactives: at the top dose activity change, negative = inhibition, most hits filed as inhibitors | 1% of 220,000 active | AID 1461, 2008; further: on the % scale 0 is the no-effect control and ±100 the full control effect; nearly all actives have a fitted effect of over 50% in size
# * = called active by the depositor; ? = inconclusive; nt = not tested or not shown; [ ] = remark or other dose. Unless noted, the call rests on the fitted dose curve; in most records, active means well fitted curve in the direction sought with a large enough effect; inconclusive means small, poorly fitted or top-dose-only effect, or another doubt; inactive means no such curve, though single readings can be large; an effect the other way counts as inactive or inconclusive. Potency means the concentration at half of the fitted maximal effect.
SMILES,Sfp PPTase inh,Epigenetic derep,KDM4E inh,IMPase Li inh,GCN5L2 inh,NPSR antag
COc1cccc(CNc2ccccn2)c1O,15%,nt,nt,nt,-8%,nt
S=c1nc[nH]c2c1ncn2C1CCCC1,11µM*,-1%,-6%,nt,-7%,-21%
CN(C)CCC[C@@H]1c2ccccc2Oc2ccc(C(F)(F)F)cc21,nt,nt,nt,22%,nt,nt
Cc1nnc(N/N=C/c2ccccc2O)n1N,18%,1%,-27%,-1%,?,-1%
COc1ccccc1N1CCN(Cc2ccc(O)c3ncccc23)CC1,-18%,?,1%,65%[38.3 µM],-9%,4µM*
COc1ccc2nc3oc(C(=O)N4CCN(c5cccc(Cl)c5)CC4)cc3cc2c1,11µM*,0%,-29%,13%,-23%,-16%[46.1 µM]
Cc1ccc(C(=O)Nc2sc(C)c(-c3ccccc3)c2C(N)=O)cc1[N+](=O)[O-],45µM*,0%,-8%,13%[38.3 µM],-4%,-10%[46.1 µM]
COc1cccc(C2CC(=O)N3CN(C4CCCCC4)CSC3=C2C#N)c1 (stereo unspecified),nt,-1%,nt,nt,?,nt
O=C(Nc1ccc2nsnc2c1)N1CCCCCC1,1%,1%,?,35%[38.3 µM],-16%,-11%[46.1 µM]
CC(C)C1Nc2ccc(C(=O)O)cc2C2C=CCC21 (stereo unspecified),28µM*,-9%,4%,10%,-23%,7%
Cc1ccccc1-c1nc(NC2CCNCC2)c2ccccc2n1,5%,-1%,6%,5%,-1%,nt
CCc1cnc2c(c1SCC(=O)c1ccc(Cl)cc1)c(=O)n(C)c(=O)n2C,nt,1%,nt,nt,-3%,nt
CCOC(=O)C1=C(C)N=c2s/c(=C/c3cccc([N+](=O)[O-])c3O)c(=O)n2C1c1cc(OC)c(OC)c(OC)c1 (stereo unspecified),56µM*,nt,nt,nt,4%,nt
CCOC(=O)c1sc(=NC(=O)c2ccc(S(=O)(=O)N3CC(C)OC(C)C3)cc2)n(C)c1C (stereo unspecified),13%,-1%,5%,nt,-8%,10µM*
O=C(NC(=S)Nc1cccc2c(O)cccc12)c1ccco1,50µM*,nt,nt,nt,-3%,nt
CCOc1cc(N2CCOCC2)c(OCC)cc1NC(=O)Cc1ccccc1OC,-13%,-1%,-9%,20%[38.3 µM],28µM*,-11%[46.1 µM]
O=[N+]([O-])c1cccc(C(=S)N2CCN(c3ccccc3)CC2)c1,32µM*,-1%,-21%,12%,-3%,4%
CCOc1cc(/C=N/Nc2ncnc(Cl)c2N)ccc1O,-76%,-1%,-15%,20%,-17%,-19%
CCNC(=O)c1c(NC(=O)c2nc(S(=O)(=O)CC)ncc2Cl)sc2c1CCCC2,nt,-2%,nt,nt,-4%,nt
O=C(Nc1nnc(-c2ccc(F)cc2)s1)C1CCN(S(=O)(=O)c2ccc(Cl)cc2)CC1,-3%,0%,-1%,7.9µM*,8%,-53%
Oc1c(Br)cc(C=Nc2ccc3nc(-c4ccccc4)[nH]c3c2)c(O)c1Br,56µM*,-1%,4%,?,?,10µM*
CCCCC/C=C\C=C\[C@H](O)CCCCCCCC(=O)O,24%,1%,nt,-5%,-8%,nt
O=C=Nc1ccc(Cc2ccc(N=C=O)cc2)cc1,nt,nt,nt,-2%,nt,nt
CNC(=O)[C@H]1O[C@@H](n2cnc3c(N)ncnc32)[C@H](O)[C@H]1O,nt,0%,-1%,-15%,nt,-13%[46.1 µM]
CC1(COc2ccc(C[C@H]3SC(=O)NC3=O)cc2)CCCCC1,-7%,7%,5%,36%,35µM*,nt
SMILES,Sfp PPTase inh,Epigenetic derep,KDM4E inh,IMPase Li inh,GCN5L2 inh,NPSR antag
CC(=O)Nc1ccc(NC(=O)c2ccc(NS(=O)(=O)c3cc(C(C)(C)C)cc(C)c3C)cc2)cc1,21%,4%,?,-5%,-6%,-30%
CC1=CC(=O)CC(C)(C)[C@]1(O)/C=C\C(C)=C\C(=O)O,nt,nt,nt,10%,nt,nt
COc1ccc(-c2cc(C(F)F)nc(-n3nc(C)cc3C)n2)cc1,50µM*,-1%,?,10%[38.3 µM],?,-20%[46.1 µM]
CC(C)(C)OC(=O)NC(Cc1ccccc1)C(=O)NC1COC2CC(n3ccc(=O)[nH]c3=O)OC12 (stereo unspecified),1%,nt,nt,nt,nt,nt
Cc1nc2ccccc2c(=O)n1/N=C/c1c(O)ccc2oc3c(c12)CCCC3,22µM*,-2%,3%,43%[38.3 µM],12%,-17%[46.1 µM]
CCOC(=O)N1CCC(n2c(SCC(=O)N3CCC(C)CC3)nc3ccccc3c2=O)CC1,79µM*,0%,-2%,9%[38.3 µM],-4%,-26%[46.1 µM]
CN(C)c1ccc(C(=S)N2CCN(c3ccccc3)CC2)cc1,11%,-4%,4%,5%[38.3 µM],-7%,-12%[46.1 µM]
c1ccc2c(c1)OCC(c1nnc3n1-c1ccccc1SC3)O2 (stereo unspecified),7%,-2%,1%,2%[38.3 µM],-4%,-14%[46.1 µM]
N#Cc1c(NC(NC(=O)c2ccco2)C(=O)c2ccccc2)sc2c1CCCC2 (stereo unspecified),20µM*,0%,?,32%[38.3 µM],-22%,-29%[46.1 µM]
CC(C)(C)CC(C)(C)c1cc(Cc2cc(C(C)(C)CC(C)(C)C)cc(-n3nc4ccccc4n3)c2O)c(O)c(-n2nc3ccccc3n2)c1,14%,nt,nt,nt,-4%,nt
Nc1cccc(S(=O)(=O)O)c1,nt,nt,nt,15%,nt,nt
CC(=O)[C@@]1(O)CC[C@H]2C3CCC4=CC(=O)CC[C@]4(C)C3CC[C@@]21C (stereo partly specified),nt,-1%,8%,8%,nt,-21%[46.1 µM]
Cc1nc2sc3c(c2c(=O)[nH]1)CCCC3,22%,0%,1%,4%,1%,5%[7.67 µM]
COc1ccc(C(=O)NCC(c2cccs2)S(=O)(=O)c2cccs2)cc1 (stereo unspecified),nt,3%,nt,nt,-3%,nt
Cc1cc(NC(=O)CN2CCN(c3ccc(O)cc3)CC2)no1,79µM*,0%,?,-1%[38.3 µM],-13%,-13%[46.1 µM]
COc1ccc(C2Nc3ccccc3C(=O)N2Cc2ccco2)cc1COc1ccc([N+](=O)[O-])cc1 (stereo unspecified),2%,-1%,-10%,21%[38.3 µM],-2%,?
CCCc1cc(N2CCN(C(=O)c3ccco3)CC2)n2c(nc3ccccc32)c1C#N,56µM*,9%,?,-1%[38.3 µM],-15%,?
Cc1ccc(C2C(C#N)=C(N)Oc3cc(N)ccc32)cc1 (stereo unspecified),-11%,nt,nt,nt,-17%,nt
N#C/C(C(=O)NCc1ccco1)=C1/SC=C(c2ccccc2)N1c1ccccc1,0%,-2%,?,11µM*,4%,?

# Bioassay records: PubChem, National Center for Advancing Translational Sciences (NCATS)
